Results filed as inconclusive are left out. The source made the active and inactive calls. The call rests on the fitted dose curve; in most records, active means well fitted curve in the direction sought with a large enough effect; inconclusive means small, poorly fitted or top-dose-only effect, or another doubt; inactive means no such curve, though single readings can be large; an effect the other way counts as inactive or inconclusive.
Experiments:
[1] = Cell Viability - LYMP2-010 (AID 981); further: nearly all actives have a fitted effect of over 55% in size
In short: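 Human lymphoblastoid LYMP2-010 cells (2500/well) treated 24 h at 37 C in complete medium; viability read as intracellular ATP by CellTiter-Glo luminescence. AC50 from Hill fits of concentration-response data; tetraoctylammonium bromide positive control.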

[2] = Cell Viability - LYMP2-012 (AID 982);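 further: cellular ATP by luciferase luminescence where a drop means cytotoxicity; cells exposed to compound for one day before reading; nearly all actives have a fitted effect of over 55% in size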
[3] = Cell Viability - LYMP2-014 (AID 983); further: series mostly up to about 92 µM; nearly all actives have a fitted effect of over 50% in size
In short: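 LYMP2-014 human lymphoblastoid cells, 2500/well, treated 24 h at 37 C in complete medium; viability by CellTiter-Glo ATP luminescence after 30 min at room temperature. AC50 from Hill fits of qHTS concentration-response; tetraoctylammonium bromide positive control.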

[4] = Cell Viability - LYMP2-016 (AID 984); further: nearly all actives have a fitted effect of over 55% in size
In short: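 Concentration-dependent ATP depletion measured in LYMP2-016 lymphoblastoid cells, 24 h, 37 C; luciferase-based luminescent detection; Hill-equation AC50.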

[5] = Cell Viability - LYMP2-018 (AID 985);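 further: compound exposure lasted 24 hr at 37 °C; nearly all actives have a fitted effect of over 50% in size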
In short: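 Human lymphoblastoid LYMP2-018 cells, 2500/well, settled 5 hr at 37 C then exposed to compound 24 hr at 37 C; intracellular ATP measured by CellTiter-Glo luminescence. AC50 from Hill-equation concentration-response fits.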

[6] = Cell Viability - LYMP2-020 (AID 986); further: series mostly up to about 92 µM; nearly all actives have a fitted effect of over 55% in size
In short: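 Human lymphoblastoid LYMP2-020 cells (2500/well) preincubated 5 h at 37 C, then treated 24 h at 37 C. Viability measured as intracellular ATP by CellTiter-Glo luminescence after 30 min at room temperature; AC50 from Hill fits.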

[7] = Cell Viability - LYMP2-022 (AID 987); further: nearly all actives have a fitted effect of over 55% in size
In short: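 LYMP2-022 lymphoblastoid cells (2500/well, complete medium) were treated with compounds for 24 hours at 37 C; intracellular ATP was then read by CellTiter-Glo luminescence after 30 min at room temperature. AC50 values were derived from Hill-equation fits.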

[8] = Cell Viability - LYMP2-026 (AID 989); further: nearly all actives have a fitted effect of over 50% in size
In short: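 Human lymphoblastoid LYMP2-026 cells, 2500/well, exposed to compound 24 h at 37 C in complete medium. Viability as intracellular ATP by CellTiter-Glo luminescence; AC50 from Hill fits of qHTS concentration-response.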

[9] = Cell Viability - LYMP1-002 - Assay at 24 hr (AID 993)
In short: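 Human lymphoblastoid LYMP1-002 cells (2500/well) treated 24 h at 37 °C; viability as intracellular ATP by CellTiter-Glo luminescence. Tetraoctylammonium bromide as positive control; AC50 from Hill-equation fits of qHTS concentration-response.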

[10] = target: Alpha-galactosidase A (Homo sapiens) (UniProt P06280); assay: Counterscreen for Glucocerebrosidase Inhibitors: qHTS Assay for Human alpha-Galactosidase at pH 4.5 (AID 992)
In short: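 Enzyme at 2 nM final was combined with compound (0.7 nM to 77 uM) and 80 uM 4-methylumbelliferyl alpha-D-galactopyranoside in 50 mM citric acid, 0.005% Tween-20, pH 4.5. After 20 min at room temperature, fluorescence was read (Ex 365/Em 440 nm); AC50 came from Hill fits.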

Measured: outcome

Sequence of Alpha-galactosidase A (Homo sapiens) (P06280 whole entry, looked up): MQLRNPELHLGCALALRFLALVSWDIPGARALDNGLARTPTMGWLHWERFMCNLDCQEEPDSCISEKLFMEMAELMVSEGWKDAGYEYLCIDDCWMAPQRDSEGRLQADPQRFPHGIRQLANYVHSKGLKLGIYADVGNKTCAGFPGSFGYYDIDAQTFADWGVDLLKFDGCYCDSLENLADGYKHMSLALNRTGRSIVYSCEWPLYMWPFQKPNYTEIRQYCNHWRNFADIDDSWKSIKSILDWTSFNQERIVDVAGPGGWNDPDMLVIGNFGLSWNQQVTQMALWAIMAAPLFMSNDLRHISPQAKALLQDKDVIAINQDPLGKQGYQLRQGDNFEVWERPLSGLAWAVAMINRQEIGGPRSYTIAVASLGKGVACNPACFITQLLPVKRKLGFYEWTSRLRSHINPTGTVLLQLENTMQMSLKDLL

CC1CC(OC(=O)c2ccccc2O)CC(C)(C)C1 (stereo not given)
not listed: [10]
inactive: all other assays above

Cc1c(N(C)C)c(=O)n(-c2ccccc2)n1C
not listed: [10]
inactive: all other assays above

O=C(c1ccccc1)C(O)c1ccccc1 (stereo not given)
not listed: [10]
inactive: all other assays above

CCN(CC)C(=O)c1cccc(C)c1
not listed: [10]
inactive: all other assays above

O=C(O)CCCCC1CCSS1 (stereo not given)
not listed: [10]
inactive: all other assays above

O=C1c2cccc(O)c2C(=O)c2c(O)cccc21
inactive: [6] | [7] | [8] | [9]

CCCCCCCC(=O)OCC(COC(=O)CCCCCCC)OC(=O)CCCCCCC
not listed: [10]
inactive: all other assays above

Cc1cc(C)nc(NS(=O)(=O)c2ccc(N)cc2)n1
not listed: [10]
inactive: all other assays above

CCCC(O)C(CC)CO (stereo not given)
not listed: [10]
inactive: all other assays above

COc1ccc(O)cc1
not listed: [10]
inactive: all other assays above

CCCCOC(=O)c1ccc(N)cc1
not listed: [10]
inactive: all other assays above

CN1C(C)(C)CCCC1(C)C
inactive: [10]

CC(=O)Nc1cccc(O)c1
not listed: [10]
inactive: all other assays above

FC(F)(F)C(Cl)Br (stereo not given)
not listed: [10]
inactive: all other assays above

Nc1ccc(S(=O)(=O)c2ccc(N)cc2)cc1
not listed: [10]
inactive: all other assays above

NC(=O)CC[C@@H](N)C(=O)O
inactive: [10]

CC(=O)Nc1ccc(C(=O)O)cc1
not listed: [10]
inactive: all other assays above

O=C1C(c2[nH]c3ccccc3c2O)=Nc2ccccc21
not listed: [10]
inactive: all other assays above

CCCCCC(N)=O
not listed: [10]
inactive: all other assays above

CC(=O)NS(=O)(=O)c1ccc(N)cc1
not listed: [10]
inactive: all other assays above

CC(=O)Nc1ccccc1
not listed: [10]
inactive: all other assays above

C=CCNC(N)=S
not listed: [10]
inactive: all other assays above

CC(=O)OCC(COC(C)=O)OC(C)=O
not listed: [10]
inactive: all other assays above

Cc1cc(=O)[nH]c(=S)[nH]1
not listed: [10]
inactive: all other assays above
